D3 antag: qHTS of D3 Dopamine Receptor Antagonist: qHTS; D3R cells, DiscoveRx beta-arrestin luminescence, antagonist mode; active compounds read low; D(3) dopamine receptor (Homo sapiens), P35462; max response, negative = inhibition, %; actives 2.5% (n = 360,000); AID 652054, 2013; in the data active = max response below about -50%; inconclusive = no clear call, values can overlap the other calls; also: % is scaled to controls: 0 for no effect and ±100 for the full control effect
Target sequence (P35462 whole entry, looked up): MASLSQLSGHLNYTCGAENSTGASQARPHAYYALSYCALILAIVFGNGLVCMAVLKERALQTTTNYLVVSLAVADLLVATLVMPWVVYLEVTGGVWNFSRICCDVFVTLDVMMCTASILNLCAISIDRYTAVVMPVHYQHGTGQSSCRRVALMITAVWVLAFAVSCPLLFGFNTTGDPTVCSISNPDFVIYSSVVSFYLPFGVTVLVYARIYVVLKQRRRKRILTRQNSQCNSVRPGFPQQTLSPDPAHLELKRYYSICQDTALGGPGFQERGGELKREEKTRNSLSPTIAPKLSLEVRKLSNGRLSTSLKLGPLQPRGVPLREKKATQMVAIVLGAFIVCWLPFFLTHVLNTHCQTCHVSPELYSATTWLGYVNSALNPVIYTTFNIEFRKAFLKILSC
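Cells plated overnight at 1500 cells/well, then exposed to library compounds with dopamine controls for 90 minutes at 37 degrees C. DiscoveRx reagent added for 30–60 minutes at room temperature; luminescence read, quantitative HTS format.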
D3 ag: qHTS of D3 Dopamine Receptor Agonist: qHTS; D(3) dopamine receptor (Homo sapiens), P35462; D3R DiscoveRx beta-arrestin cells, luminescence, 90 min; max activation, %; actives 0.58% (n = 410,000); AID 652048, 2013; in the data active = max activation above about 30%; also: 0% is about no effect
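Agonist-mode cell screen: cells plated at 1500/well and incubated overnight at 37 °C, then exposed to library compounds for 90 min at 37 °C. Detection reagent was added for 30–60 min at room temperature, and luminescence was read.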
Integrin act MD: qHTS for Activators of Integrin-Mediated Alleviation for Muscular Dystrophy; Potency, µM (doses to about 38.3 µM), for inactives: at the highest dose activation, hits mostly activators; actives 0.064% (n = 350,000); alpha7betagal myoblasts, beta-gal FDG fluorescence, 48 h; active = well fitted activation curve with a large enough effect; inconclusive = small, poorly fitted or top-dose-only effect; inactive = no such curve, though single readings can be large or run the other way;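 also: potency is read from the fitted curve at half-maximal effect; 100% = response of the positive control SU9516; nearly all actives have a fitted effect of over 60% in size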
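alpha7betagal+/- myoblasts (passage 13, 250/well) treated 48 h at 37C with compounds at 1:260 dilution of DMSO stock. Lysed, then beta-galactosidase activity read as FDG fluorescence (ex 480/em 540) after 30 min, with pre-read for autofluorescence.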
Starred values were filed as active, the others as inactive; u = inconclusive; x = no result given; [ ] = dose if it differs, or a comment. This is a sample that favours compounds with a hit; in the whole collection about 2.9% have one here.

SMILES	D3 antag	D3 ag	Integrin act MD
Cc1ccc2nc(-c3ccc(NC(=O)COc4c(C)ccc(C)c4C)cc3)sc2c1	x	0.8	x
C/C=C/c1ccc(OCCCCOc2c(OC)cccc2OC)c(OC)c1	12.5	-6.6	-26.8%
NC(=O)c1cccc(-c2ccnc3c2CC(C(=O)NCCC(F)(F)F)O3)c1 (stereo unspecified)	0.0	-5.2	x
COCC1CCN(c2nc3nonc3nc2N2CCSCC2)C1 (stereo unspecified)	-6.8	-6.1	-0.3%
Cc1cccc(-c2noc(CNC(=O)Nc3ccc(F)cc3)n2)c1	6.4	2.7	-10.2%
Cc1cc(S(=O)(=O)NCc2ccc(N3CCN(C)CC3)cc2)c(C)s1	-62.6*	-10.7	-0.8%
CCOC(=O)c1c(C)[nH]c(C(=O)/C(C#N)=C/c2ccc(OCC)cc2)c1C	5.0	7.7	9.4%
COc1ccc(-c2cc(-c3n[nH]c(=S)n3-c3cc(OC)ccc3OC)[nH]n2)cc1	0.0	-1.6	-6.2%
CC(C)=CC(=O)Nc1ccc(Cl)cc1	-0.5	0.0	-13.3%
Cc1ccccc1C(=O)NNC(=O)C(C)N1C(=O)c2ccccc2C1=O (stereo unspecified)	13.3	5.9	u
O=C(NCCc1ccc(Cl)cc1)c1cc(S(=O)(=O)N2CCCCC2)c[nH]1	43.6	1.5	0.0%
Cc1ccc(C2=CN(Cc3ccccc3)CCC2=O)cc1	-12.3	-8.2	32.8%
OC[C@@H]1CN(Cc2ccc3c(c2)OCO3)C[C@H](n2cnc3c(N4CCCC4)ncnc32)O1	0.0	0.1	x
Cc1cc(C)cc(NC(=O)Cn2nnc(C(=O)NCc3ccco3)c2N)c1	-5.4	-0.4	-3.2%
Cc1cccc(C(=O)NC(C)C(c2cccs2)N2CCOCC2)c1 (stereo unspecified)	30.9	9.0	0.8%
CCOc1cc(/C=N/Nc2cc(C)nc(-n3nc(C)cc3C)n2)ccc1O	-174.9*	-41.3	-66.5%
COc1ccc(CN2CCC(C(=O)N3CCN(c4ccccc4F)CC3)CC2)cc1OC	-7.7	0.2	-28.9%
Cc1noc(C)c1S(=O)(=O)N(C)C[C@H]1Oc2ccc(NC(=O)Cn3cnnn3)cc2C(=O)N([C@H](C)CO)C[C@@H]1C	-3.2	8.2	-2.9%
O=C(NCCNC1CCC(c2ccccc2)CC1)c1ccc(F)cc1 (stereo unspecified)	-92.4*	-35.1	u
CC(C)C[C@@H](CSc1ccccc1)N1CCN(CCc2ccccc2)CCC1=O	-56.2*	-31.4	-21.0%
O=C(CC1C(=O)N(c2ccc(F)cc2)C(=O)N1Cc1ccccn1)Nc1ccccc1 (stereo unspecified)	5.9	-1.6	22.2%
Cc1ccc(-n2ncc3c(NNC(=O)c4ccco4)ncnc32)cc1Cl	12.5	6.5	-16.4%
COc1ccccc1N(C)S(=O)(=O)c1ccc(C(=O)NCC(c2ccco2)N2CCCCC2)cc1 (stereo unspecified)	u	-4.3	-2.3%
O=C(COc1ccccc1Cl)Nc1ccc2[nH]c(=O)[nH]c2c1	-60.8*	2.7	1.9%
COC(=O)[C@H](CCSC)NC(=O)N1CCN(Cc2ccccc2)CC1	22.8	-9.7	-7.3%[7.66 µM]
SMILES	D3 antag	D3 ag	Integrin act MD
O=C1c2ccccc2C(=O)N1CCc1c(-c2ccccc2)[nH]c2ccccc12	138.7	32.9*	20.2%
Clc1cccc(/C=N/Nc2nc(Cl)nc3ccccc23)c1	-60.3*	0.5	-42.9%
Cc1ccccc1-c1nnc(CN2CCC(C)CC2)o1	u	-21.5	u
Cc1cccc(CN2CCN(C(=O)c3cccc4ccccc34)CC2)c1	11.7	1.6	-13.2%
COc1ccccc1CN(C)C(=O)c1cc(-c2cc(OC)c(OC)c(OC)c2)nc2ccccc12	32.9	14.3	-60.9%
N#Cc1cccc(NC(=O)COC(=O)Cn2nc(-c3ccccc3)oc2=O)c1	-22.9	-4.5	20.2%
CCc1nc2c(OCCC3CCCCC3)cccn2c1N(C)C(=O)c1ccc(OC)cc1	-110.7*	-26.4	x
c1ccc(CNCCCn2cnc3c(OCc4ccccc4)ncnc32)cc1	-14.5	-53.6	-7.2%
C[C@@H](NCCCn1cnc2c(OCc3ccccc3)ncnc21)c1cccc2ccccc12	u	-46.7	-42.4%
COc1ccc(N2CCN(CCCNC(=O)C3CCCN(S(=O)(=O)c4cnc[nH]4)C3)CC2)cc1 (stereo unspecified)	17.6	4.0	6.4%
O=C(c1cn(-c2ccccc2)nc1-c1cccs1)N1CCN(c2ccccc2)CC1	22.7	30.5*	-19.3%
COCCn1c(=O)[nH]c2cc(C(=O)NCCN3CCN(c4ccccc4F)CC3)ccc2c1=O	-56.5*	12.9	3.0%
CC(=O)c1ccc(NC(=O)CN2CCN(c3ncccn3)CC2)cc1	-24.5	69.8*	-17.5%
Cc1ccc(OCCC(=O)OCC(=O)NCCc2ccccc2)cc1	6.5	-1.0	-15.0%
CCOC(=O)c1oc2ccc(CNC3CCCCC3)c(Cl)c2c1C	-86.4*	-35.7	-57.9%
Cn1cc(CCCC(=O)NCc2ccccc2Cl)c2ccccc21	x	8.9	x
COc1ccc(CNC(=O)c2ccc(-n3ccnc3)c3ccoc23)cc1OC	-76.3*	-6.1	x
Cc1cc(N)c2cc(NC(=O)/C=C/c3ccccc3Cl)ccc2n1	-83.3*	-15.5	-61.5%
COc1ccc(CCC(=O)NC2CC(=O)N(c3ccccc3)C2)cc1 (stereo unspecified)	x	-6.2	x
c1ccc(CC2=NCCN2)cc1	-5.4	-1.2	x
COc1ccc(C(=O)Nn2c(SCC(=O)c3ccccc3)nc3ccccc3c2=O)cc1	-23.3	-1.0	13.8%
Cc1oc(-c2ccc(C(=O)Nc3ccccc3F)cc2)nc1COc1ccccc1	x	0.9	x
O=S1(=O)c2ccccc2OC(COCc2ccccc2)CN1Cc1ccccc1 (stereo unspecified)	5.8	-11.3	9.6%
CC(C)(CNCc1ccccc1)NS(=O)(=O)c1ccccc1	-2.0	-22.6	-34.2%
Cc1ccc(OCCN2CCN(c3nc(NCc4ccco4)c4ccccc4n3)CC2)cc1	-78.4*	-25.8	-47.1%
SMILES	D3 antag	D3 ag	Integrin act MD
O=C(NC(c1ccc2c(c1)OCO2)c1ccccn1)C1CCN(CCOc2ccccc2)CC1 (stereo unspecified)	-71.6*	7.5	x
O=C(Nc1nc(-c2cccc([N+](=O)[O-])c2)cs1)C(c1ccccc1)c1ccccc1	-52.8*	-2.5	13.5%
CCCCSc1nnc2n(-c3cccc(C)c3)c(=O)c3c4c(sc3n12)CCCC4	x	-10.0	x
CC(C)(Cc1ccc(O)cc1)NC(=O)CC(=O)N/N=C/c1ccc([N+](=O)[O-])cc1	7.1	2.0	-33.0%
Cc1ccc(/C=C2/SC(=S)N(c3ccc(S(=O)(=O)Nc4nccs4)cc3)C2=O)cc1	u	2.6	0.0%
CC(=O)N1CCN(Cc2cc(=O)oc3cc(C)c(C)cc23)CC1	-80.0*	-4.2	x
COc1cccc(-c2sc3ccc(OC)cc3c2C#CCCO)c1	10.1	1.5	-2.3%
CCOC(=O)C(=CNc1ccc2c(c1)c1ccccc1n2CC)C(=O)OCC	133.7	66.2*	-46.3%
CC(=O)Nc1ccc(N(C(=O)c2cnccn2)C(C(=O)NC2CCCCC2)c2ccc(F)cc2)cc1 (stereo unspecified)	-17.3	-7.8	11.2µM*
c1ccc2[nH]c(-c3ccncc3)nc2c1	1.8	2.5	-6.5%

Screening data deposited in PubChem BioAssay by National Center for Advancing Translational Sciences (NCATS).
